This passage reports composite z-score and z-score results from PubChem BioAssay.

Active and inactive are the calls of the source.

The test system of experiment [1] is Plasmodium falciparum Sir2 (PF13_0152, Sir2A). The experiment in a line: Plasmodium falciparum Sir2A binding compounds – biochemical, small-molecule microarray, 635 nm fluorescence, primary screen (AID 1098).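 Note: score merges spot fluorescence intensity with its signal-to-noise ratio.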 As to conditions: fluorescence 635 nm, higher = more signal.
A short description of experiment [2]: probe aDKK1 binding to arrayed compounds – biochemical, biotinylated probe, 635/667 nm fluorescence, primary screen (AID 1099).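 Note: score merges 667nm spot fluorescence with signal to noise across triplicate slides.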 As to conditions: small-molecule microarray, higher = more signal.
Experiment [3] can be described thus: probe aCHRDL2 binding to arrayed compounds – biochemical, biotinylated probe, 635/667 nm fluorescence, primary screen (AID 1100). The settings on record: small-molecule microarray, higher = more signal.
The nature of experiment [4]: change in splice reporter luminescence, either direction, cell-based, HEK293, spliceosome inhibition project, primary screen (AID 1101).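 Note: HEK293 cells carrying a splicing-competent luciferase reporter gene; test concentration not given here.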 The settings on record: HEK293 splicing luciferase reporter, 24 h, higher = more signal, called active from +8 up or from −8 down.
The target of experiment [5] is Fibroblast growth factor 10 (Homo sapiens) (UniProt O15520). The experiment in a line: compounds binding fibroblast growth factor 10 – biochemical, small-molecule microarray, 635 nm fluorescence, primary screen (AID 1102). The settings on record: FGF10 binding, fluorescence 635 nm, higher = more signal.
The subject of experiment [6] is glycogen synthase kinase-3 (GSK3A per assay name; protocol says GSK3B). The experiment in a line: compounds binding glycogen synthase kinase-3 – biochemical, small-molecule microarray, 635 nm fluorescence, GSK3A, primary screen (AID 1103). Note: the record names both GSK3A and GSK3B. The settings on record: fluorescence 635 nm, higher = more signal.
The target in experiment [7] is Epidermal growth factor receptor (Homo sapiens) (UniProt P00533). The experiment in a line: compounds binding epidermal growth factor receptor – biochemical, small-molecule microarray, 635 nm fluorescence, primary screen (AID 1104).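 Note: score merges 667 nm emission intensity with spot signal to noise over triplicate slides.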 The settings on record: EGFR binding, higher = more signal.
For experiment [8], the target named is Follistatin-related protein 3 (Homo sapiens) (UniProt O95633). The experiment in a line: compounds binding follistatin-related protein 3 – biochemical, small-molecule microarray, 635 nm fluorescence, primary screen (AID 1105).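 Note: score merges emission near 667 nm and signal to noise per printed spot across three slides.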 As to conditions: FSTL3 binding, higher = more signal.
For experiment [9], the target named is Dickkopf-related protein 1 (Homo sapiens) (UniProt O94907). The experiment is described as follows: small molecules binding DKK1 protein – biochemical, small-molecule microarray, 635 nm fluorescence scan, primary screen (AID 1106).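 Note: score merges emission near 667 nm with signal to noise over three replicate slides.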 As to conditions: higher = more signal.
For experiment [10], the system named is Inhibin beta A chain (activin A). The experiment is described as follows: small molecules binding activin A – biochemical, small-molecule microarray, 635 nm fluorescence scan, primary screen (AID 1107).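 Note: mouse activin A protein probed at 4.33 µg/mL on printed slides; score merges bound-protein fluorescence near 667 nm with spot signal-to-noise.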 As to conditions: INHBA, higher = more signal.
In experiment [11] the test system is Human papillomavirus type 1a protein E7 (residues 44-93). The experiment in a line: small molecules binding HPV E7 44-93 – biochemical, small-molecule microarray, residues 44-93, 635 nm fluorescence, primary screen (AID 1108).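 Note: E7 fragment applied at 1 µg/mL in TBST for 1 h at 4 C; score combines spot fluorescence with its signal to noise ratio.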 The settings on record: fluorescence 635 nm, higher = more signal.
The nature of experiment [12]: hepatitis C replication reporter changes, two-sided – Huh7 cells, luciferase reporter, HCV replication inhibitor project, primary screen (AID 1109).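 Note: huh7 hepatoma cells harbouring a luciferase neomycin HCV replicon reporter; luciferase luminescence as measure of HCV replicon replication; test concentration not given here.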 As to conditions: Huh7 HCV replicon luciferase reporter, 48 h; higher = more signal.
Experiment [13] addresses Left-right determination factor 2 (Homo sapiens) (UniProt O00292). The experiment is described as follows: small molecules binding LEFTY2 protein – biochemical, small-molecule microarray, 635 nm fluorescence scan, primary screen (AID 1110). As to conditions: higher = more signal.
Experiment [14] has as its target Calmodulin-1 (Homo sapiens) (UniProt P0DP23). The experiment in a line: small molecules binding calmodulin-1 with EGTA – biochemical, small-molecule microarray, Cy5-labelled CALM1, profiling panel (AID 1111).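 Note: labelled calmodulin applied in Tris saline Tween buffer holding calcium plus EGTA and DTT.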 The settings on record: Cy5-CALM1 binding fluorescence, higher = more signal.
For experiment [15] the target is unchanged. The experiment is described as follows: small molecules binding Ca-loaded calmodulin-1 – biochemical, small-molecule microarray, Cy5-labelled CALM1, plus calcium, artefact control for SMM control-protein annotation, profiling panel (AID 1112).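 Note: score merges spot fluorescence with signal to noise from triplicate slides.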 The settings on record: Cy5-CALM1 binding fluorescence, higher = more signal.
Experiment [16] in a line: probe aWnt5a binding to arrayed compounds – biochemical, biotinylated probe, 635/667 nm fluorescence, primary screen (AID 1113).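 Note: score merges 667 nm fluorescence intensity with signal-to-noise per printed feature.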 As to conditions: small-molecule microarray, higher = more signal.
A short description of experiment [17]: probe aShh binding to arrayed compounds – biochemical, biotinylated probe, 635/667 nm fluorescence, primary screen (AID 1114).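 Note: probe is biotin-labelled aShh protein from a stem cell growth factor screen; measures binding of labelled protein to compounds printed on the slide; score merges feature fluorescence at 667 nm with signal-to-noise.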 The settings on record: small-molecule microarray, higher = more signal.
Experiment [18] can be described thus: probe aNog binding to arrayed compounds – biochemical, biotinylated probe, 635/667 nm fluorescence, primary screen (AID 1115).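 Note: probe is biotinylated aNog protein used at 0.15 µg/mL for 1 h at 4 C; z-score combines 667 nm fluorescence of each spot with its signal to noise.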 The settings on record: small-molecule microarray, higher = more signal.
The target in experiment [19] is Torsin-1A-interacting protein 1 (Homo sapiens) (UniProt Q5JTV8). The experiment is described as follows: compound microarray binding of lysate hLAP1 – cell lysate, small-molecule microarray, COS7 lysate, 635/667 nm fluorescence, primary screen (AID 1116). The settings on record: 635 nm fluorescence, higher = more signal.
Experiment [20] concerns the target Alpha-bungarotoxin (Bungarus multicinctus) (UniProt P60615). The experiment in a line: compounds binding labelled alpha-BTX control protein – biochemical, small-molecule microarray, Alexa647 label, 635/667 nm fluorescence, artefact control for SMM control protein annotation, profiling panel (AID 1117). The settings on record: alpha-BTX-A647 binding fluorescence, higher = more signal.

Alpha-bungarotoxin (Bungarus multicinctus), sequence (P60615 whole entry, looked up): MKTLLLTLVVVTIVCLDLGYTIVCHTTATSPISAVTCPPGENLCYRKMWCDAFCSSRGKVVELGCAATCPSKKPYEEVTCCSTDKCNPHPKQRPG
Torsin-1A-interacting protein 1 (Homo sapiens), sequence (Q5JTV8 whole entry, looked up): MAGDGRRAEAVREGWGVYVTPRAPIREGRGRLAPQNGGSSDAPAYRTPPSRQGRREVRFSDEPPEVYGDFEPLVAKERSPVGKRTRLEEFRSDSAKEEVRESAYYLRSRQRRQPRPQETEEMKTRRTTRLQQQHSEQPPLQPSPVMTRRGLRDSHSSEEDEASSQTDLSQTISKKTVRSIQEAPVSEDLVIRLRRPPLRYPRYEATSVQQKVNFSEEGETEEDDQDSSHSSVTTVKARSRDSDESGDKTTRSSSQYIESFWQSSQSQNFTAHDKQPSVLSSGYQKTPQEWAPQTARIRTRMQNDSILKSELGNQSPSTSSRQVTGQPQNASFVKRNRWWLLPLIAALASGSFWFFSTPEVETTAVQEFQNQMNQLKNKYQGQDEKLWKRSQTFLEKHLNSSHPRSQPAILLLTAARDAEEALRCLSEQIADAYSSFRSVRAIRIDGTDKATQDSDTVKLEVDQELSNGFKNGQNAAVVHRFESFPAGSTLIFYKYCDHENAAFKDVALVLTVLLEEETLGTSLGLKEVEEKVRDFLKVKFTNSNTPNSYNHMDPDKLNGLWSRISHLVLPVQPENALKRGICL
Left-right determination factor 2 (Homo sapiens), sequence (O00292 whole entry, looked up): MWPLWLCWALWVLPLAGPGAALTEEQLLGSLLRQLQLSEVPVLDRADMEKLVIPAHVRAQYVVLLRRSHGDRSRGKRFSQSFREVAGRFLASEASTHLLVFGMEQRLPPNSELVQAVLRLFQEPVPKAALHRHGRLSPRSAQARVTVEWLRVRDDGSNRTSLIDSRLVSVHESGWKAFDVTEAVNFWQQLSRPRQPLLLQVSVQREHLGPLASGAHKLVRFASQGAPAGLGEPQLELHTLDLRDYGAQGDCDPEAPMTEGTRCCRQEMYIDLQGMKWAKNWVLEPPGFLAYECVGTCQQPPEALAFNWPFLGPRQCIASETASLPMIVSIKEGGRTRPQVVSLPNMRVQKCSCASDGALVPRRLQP
Follistatin-related protein 3 (Homo sapiens), sequence (O95633 whole entry, looked up): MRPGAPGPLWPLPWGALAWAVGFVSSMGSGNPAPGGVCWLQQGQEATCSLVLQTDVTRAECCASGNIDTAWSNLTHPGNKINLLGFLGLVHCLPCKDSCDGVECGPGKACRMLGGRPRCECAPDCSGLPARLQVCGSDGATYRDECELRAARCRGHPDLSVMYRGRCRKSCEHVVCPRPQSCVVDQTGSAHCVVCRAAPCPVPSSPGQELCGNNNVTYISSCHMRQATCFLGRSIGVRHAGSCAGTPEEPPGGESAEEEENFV
Dickkopf-related protein 1 (Homo sapiens), sequence (O94907 whole entry, looked up): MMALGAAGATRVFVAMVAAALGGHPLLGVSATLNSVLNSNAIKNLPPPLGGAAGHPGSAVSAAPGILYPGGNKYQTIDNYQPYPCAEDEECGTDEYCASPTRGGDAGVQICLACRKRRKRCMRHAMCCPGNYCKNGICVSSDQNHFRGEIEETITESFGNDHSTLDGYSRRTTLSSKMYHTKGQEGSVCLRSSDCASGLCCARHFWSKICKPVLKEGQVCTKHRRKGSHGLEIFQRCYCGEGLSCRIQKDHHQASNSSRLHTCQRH
Epidermal growth factor receptor (Homo sapiens), sequence (P00533 whole entry, looked up): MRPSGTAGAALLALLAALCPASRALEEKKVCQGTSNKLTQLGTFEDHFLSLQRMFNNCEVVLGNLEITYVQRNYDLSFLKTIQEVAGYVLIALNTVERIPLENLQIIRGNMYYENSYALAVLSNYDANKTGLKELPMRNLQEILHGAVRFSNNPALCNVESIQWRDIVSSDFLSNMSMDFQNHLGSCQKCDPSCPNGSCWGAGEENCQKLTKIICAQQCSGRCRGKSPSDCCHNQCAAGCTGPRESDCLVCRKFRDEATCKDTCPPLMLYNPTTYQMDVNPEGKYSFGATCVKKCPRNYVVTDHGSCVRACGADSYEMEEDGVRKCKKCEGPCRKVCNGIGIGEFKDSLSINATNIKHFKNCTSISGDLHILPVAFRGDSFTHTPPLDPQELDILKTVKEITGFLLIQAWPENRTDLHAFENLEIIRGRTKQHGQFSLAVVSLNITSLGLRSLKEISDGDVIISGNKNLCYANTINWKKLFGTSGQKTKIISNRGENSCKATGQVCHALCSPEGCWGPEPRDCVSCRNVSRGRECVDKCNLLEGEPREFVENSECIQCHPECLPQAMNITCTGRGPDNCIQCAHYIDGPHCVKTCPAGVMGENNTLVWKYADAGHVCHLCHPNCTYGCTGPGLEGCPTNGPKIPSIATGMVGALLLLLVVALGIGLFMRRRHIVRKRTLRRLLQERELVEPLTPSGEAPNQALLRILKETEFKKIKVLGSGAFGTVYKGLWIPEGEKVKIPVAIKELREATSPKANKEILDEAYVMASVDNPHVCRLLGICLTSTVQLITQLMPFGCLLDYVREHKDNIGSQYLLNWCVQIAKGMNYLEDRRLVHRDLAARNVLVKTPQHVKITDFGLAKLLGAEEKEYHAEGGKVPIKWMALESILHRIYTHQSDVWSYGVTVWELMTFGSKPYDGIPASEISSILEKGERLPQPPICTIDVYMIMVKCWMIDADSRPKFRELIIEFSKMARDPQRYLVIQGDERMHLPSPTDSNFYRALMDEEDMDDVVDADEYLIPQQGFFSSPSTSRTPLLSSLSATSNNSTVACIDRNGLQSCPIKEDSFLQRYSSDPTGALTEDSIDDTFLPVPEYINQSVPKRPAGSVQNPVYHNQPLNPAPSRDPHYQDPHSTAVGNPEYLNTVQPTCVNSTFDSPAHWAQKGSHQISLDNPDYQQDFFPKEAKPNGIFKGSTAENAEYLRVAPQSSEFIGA
Fibroblast growth factor 10 (Homo sapiens), sequence (O15520 whole entry, looked up): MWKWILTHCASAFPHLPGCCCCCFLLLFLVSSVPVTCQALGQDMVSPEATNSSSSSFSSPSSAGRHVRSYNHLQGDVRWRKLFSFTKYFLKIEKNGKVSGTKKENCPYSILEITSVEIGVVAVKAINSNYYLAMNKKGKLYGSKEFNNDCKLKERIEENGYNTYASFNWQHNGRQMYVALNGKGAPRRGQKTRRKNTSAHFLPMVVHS

Regarding `COC(=O)[C@@]1(Cc2ccccc2)[C@H]2c3cc(C(=O)N4CCCC4)n(Cc4cc(F)cc5c4OCOC5)c3C[C@H]2CN1C(=O)c1ccccc1`, the composite z-score in experiment [1] was 1.54; in experiment [2], 0.513; in experiment [3] it was 1.1; in [5] it was 1.22; in experiment [6], 0.0232; in experiment [7] it was -0.12. The composite z-score in [8] was 0.286; in experiment [9], -0.66; in experiment [10] it was 0.538; in [11] it was 0.0951; in experiment [13], -0.655; in experiment [14], 1.08. For the same compound, the composite z-score in experiment [15] was 0.641; in [16], 0.14; in [17] it was 0.688; in experiment [18], 1.93; in experiment [19] it was 1.74; in experiment [20], 0.468. Besides, the z-score was -0.955 (inactive) in experiment [4] and -0.592 in [12].

Turning to `NC(=O)N1C(=O)C2C(C1=O)C1C=C(c3ccc(CO)cc3)C2C(C2CC2)N1Cc1sc2ccccc2c1Cl` (stereo not given), the composite z-score was 0.834 in experiment [1]; -0.0675 in experiment [2]; 0.102 in experiment [3]; 1.25 in experiment [5]; 1.12 in experiment [6]; 0.553 in experiment [7]. The composite z-score was 1.21 in experiment [8]; 0.307 in experiment [9]; -0.115 in [10]; 0.0882 in experiment [11]; 1.27 in experiment [13]; 0.867 in [14]. For the same compound, the composite z-score in experiment [15] is 0.163; in [16], 0.272; in experiment [17] it was 0.0756; in experiment [18], 0.264; in experiment [19] it was 1.9; in experiment [20], 2.12. Also, the values for the z-score in experiment [4] and in experiment [12] were -0.72 (inactive) and -1.39, respectively.

Regarding `O=C1c2ccccc2[C@](Cc2ccccc2I)(C(=O)NCCN2CCOCC2)[C@H](c2ccc(CO)cc2)N1Cc1ccccc1`, the composite z-score turned out to be 1.21 in [1]; 1.05 in experiment [2]; 0.345 in [3]; 0.712 in [5]; 1.04 in experiment [6]; 0.167 in experiment [7]. Moreover, the composite z-score in experiment [8] turned out to be 1.04; in experiment [9] it was 0.352; in experiment [10], 0.59; in [11] it was 1.41; in experiment [13], 0.522; in experiment [14], 1.25. For the same compound, the composite z-score in experiment [15] amounted to 0.295; in experiment [16] it was 0.359; in [17], 0.385; in [18], 0.482; in experiment [19] it was 0.496; in experiment [20], 1.64. Besides, the results for the z-score in experiment [4] and in experiment [12] were -0.825 (inactive) and -1.79, respectively.

With `COCCOC(=O)N1C(=O)[C@@]2(c3cc(C#CC4=CCCCC4)ccc31)[C@H](c1ccc(O)cc1)N1[C@H](c3ccccc3)[C@H](c3ccccc3)OC(=O)[C@H]1[C@@H]2C(=O)Nc1nc2ccccc2s1`, the composite z-score in [1] was 1.56; in experiment [2], 0.663; in experiment [3], -0.277; in experiment [5], 1.33; in [6], 1.24; in experiment [7], 0.383. Besides, the composite z-score in experiment [8] worked out at 1.19; in [9], 0.45; in [10] it was 0.248; in experiment [11] it was 0.909; in experiment [13], 0.494; in experiment [14], 1.81. For the same compound, the composite z-score was 0.0702 in [15]; -0.0654 in experiment [16]; -0.066 in [17]; -0.482 in experiment [18]; 1.12 in [19]; 1.21 in experiment [20]. In addition, the z-score in [4] was 0.51 (inactive); in [12], -0.598.

As to `O=C1C[C@@](C(=O)NCC(F)(F)F)(c2ccc([N+](=O)[O-])cc2)[C@@H](c2ccc(CO)cc2)N1C1CCCCC1`, the composite z-score in [1] worked out at 1.65; in experiment [2], 0.74; in experiment [3], 0.843; in experiment [5] it was 0.86; in [6], 1.31; in [7] it was 0.308. The composite z-score turned out to be 1.03 in [8]; 0.172 in experiment [9]; 0.563 in experiment [10]; 1.04 in [11]; 0.301 in experiment [13]; 0.769 in experiment [14]. For the same compound, the composite z-score was -0.088 in experiment [15]; -0.006 in experiment [16]; 0.0898 in experiment [17]; 0.0807 in experiment [18]; 1.9 in experiment [19]; 1.8 in experiment [20]. Also, the z-score in [4] was -0.684 (inactive); in experiment [12], -1.4.
